# Abeta yeast res = A-beta toxicity reversal in yeast; yeast expressing A-beta42, growth rescue, OD600, 48 h; response scale: 0% DMSO, 100% iron-clioquinol control; Potency, µM (top dose mostly 46.1 µM), actives largely listed as activators; actives 0.063% (n = 410,000); AID 1347071; note: nearly all actives have a fitted effect of over 55% in size
#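 Yeast A-beta toxicity model in growth medium with pinned compounds, 48 h at 30 C; growth read as absorbance at 600 nm. Normalized to FeCl3/clioquinol equimolar mix (positive) and DMSO (negative).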
# TDP43 rescue = rescues yeast growth from TDP-43 toxicity. TDP-43 expressing yeast growth rescue, BacTiter-Glo, 24 h. Potency, µM (titrated, usually from 46.1 µM), inactives show at the highest dose growth rescue (activation), hits mostly activators. actives 1.8% (n = 410,000). AID 652104; note: % of control where 0% means no effect; nearly all actives have a fitted effect of over 50% in size
#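 Cell-based yeast growth screen: TDP-43 expression induced in galactose, inoculum OD600=0.02 after raffinose pregrowth to mid-log. Read-out BacTiter-Glo luminescence at 24 hr, 30 deg C; inhibition of toxicity seen as signal increase.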
# aSyn rescue = rescues yeast growth from alpha-synuclein toxicity; AID 652106; Potency, µM (titrated, usually from 46.1 µM), without a hit: top-dose growth rescue (activation), hits mostly activators; actives 0.14% (n = 370,000); Yeast expressing alpha-synuclein, growth rescue, BacTiter-Glo, 24 h; note: % of control where 0% means no effect; nearly all actives have a fitted effect of over 65% in size
#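 Readout is rescue of growth in alpha-synuclein-expressing yeast, so inhibitors of toxicity appear as activators. Growth after 24 hr at 30 deg C in galactose medium is quantified by luminescence.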
# FUS yeast rescue = suppressors of FUS proteinopathy in yeast; actives 0.24% (n = 390,000); S. cerevisiae FUS-expressing, growth rescue, OD600, 24 h; Potency, µM (top dose mostly 76.6 µM), usual class: activators; AID 1347120;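 note: plate controls were DMSO vehicle for no effect and reference control for full effect; nearly all actives have a fitted effect of over 55% in size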
#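 Compound concentration series was pinned onto galactose-induced FUS-expressing yeast seeded at OD 0.005. Plates sat 24hr at 30C; absorbance at 600 nm gave growth. DMSO served as background control.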
# Numbers without * were called inactive; i = inactive; ? = inconclusive; · = no result shown; ! = not active in a repeat; [ ] = dose if it differs, or a comment. Hits are enriched below; roughly 2.1% of the tested compounds scored in any of these assays. Calls come from the whole dose curve; as a rule, active = well fitted curve in the direction sought with a large enough effect; inconclusive = small, poorly fitted or top-dose-only effect, or another doubt; inactive = no such curve, though single readings can be large; an effect the other way counts as inactive or inconclusive. Potency is the fitted concentration of half-maximal effect.
SMILES,Abeta yeast res,TDP43 rescue,aSyn rescue,FUS yeast rescue
CCCCc1ccc2nc(NC(=O)c3ccco3)sc2c1,·,·,·,i
Cc1cc(F)ccc1S(=O)(=O)Nc1ccc2c(c1)CCCN2C(=O)c1cccs1,i,0%[9.22 µM],·,?
CCOC(=O)c1cc(OC(=O)c2ccc(OC)cc2)n(-c2ccccc2)n1,i,18µM*,-25%,i
C(=N\Nc1nc(-c2ccccn2)nc2ccccc12)/c1ccccc1,·,·,13µM*,·
COc1ccc(-c2nn(-c3ccc(C)cc3)c3c2cnc2ccc(C)cc23)cc1OC,i,22%,·,i
CC12CCC(C(=O)N(CSC(=S)N/N=C\c3ccccc3O)C1=O)C2(C)C (stereo not given),?,25µM*,?,i
COC(=O)c1ccc(C2C=C(c3ccc(Cl)cc3)Nc3nc4ccccc4n32)cc1 (stereo not given),i,10µM*,·,i
O=S(=O)(c1ccccc1)N1CCN(c2ncccn2)CC1,i,0%,4%,i
CCOC(=O)c1[nH]c2ccc(C(=O)OC)cc2c1C(=O)OCC,i,21%,8%,i
CC(=O)Nc1ccc(Nc2nc3ccccc3nc2NS(=O)(=O)c2ccccc2)cc1,i,20µM*,-12%,?
O=C(NCc1ccc(Cl)cc1)c1ccc2oc(=O)n(Cc3ccccc3)c2c1,i,2%,·,i
COc1ccc(N2CCN(C(=O)c3cn(C)c(=O)c4c3c3ccccc3n4C)CC2)cc1,i,-24%,9%,i
O=C(CCCc1cccs1)Nc1nccs1,i,-15%[9.22 µM],-2%,i
COc1cc(C2CC(=O)Nc3ccc4ccccc4c32)ccc1OC(=O)C(C)C (stereo not given),i,18%,·,i
Cc1ccc(CNC(=O)CSc2c3c(nc4cc(Cl)ccc24)CCCC3)o1,i,16µM*,-13%,?
CCn1c2ccccc2c2cc(Nc3cc(C)nc4ncnn34)ccc21,i,16µM*,9%,i
CCOc1cccc(C(=O)N(Cc2ccc(N(C)C)cc2)CC2CCCO2)c1 (stereo not given),i,-13%,·,i
O=C(Oc1ccc(C(=S)N2CCOCC2)cc1Cl)c1ccccc1F,i,12%,-21%,i
CCOC(=O)c1ccc(NC(=O)c2noc3c2CCCC3)cc1,i,13%,·,i
CC(C)(C)c1ccc(Oc2ccc(NC(=O)CCC(=O)OCC(=O)c3ccccc3)cc2)cc1,?,?,·,i
Fc1ccc(CSc2nnc(-c3ccncc3)o2)cc1,i,13µM*,0%,i
COc1ccc(C(CC(=O)Nc2cc(Cl)c(OC)cc2OC)N2Cc3ccccc3C2=O)cc1 (stereo not given),i,-22%,·,i
Fc1c(F)c(F)c(CSc2nc3ccccc3[nH]2)c(F)c1F,i,11µM*,-11%,i
COc1ccc(C(=O)O/N=C(\N)c2cccc(C)c2)cc1OC,i,22µM*,-52%,i
Cc1csc(NC(=O)c2ccc(C)c([N+](=O)[O-])c2)n1,i,20µM*,-10%,·
SMILES,Abeta yeast res,TDP43 rescue,aSyn rescue,FUS yeast rescue
CCOc1ccc(/C=N/NC(=S)NC2CC3C=CC2C3)cc1 (stereo not given),7.9µM*,16%,-10%,i
Cc1cccc2sc(N(Cc3cccnc3)C(=O)c3ccco3)nc12,i,18µM*,·,i
COc1ccc(Cc2c(-c3cccc(Cl)c3)nc3ccc(Cl)cn23)c(C)c1,i,35µM*,8%,i
c1ccc(-c2cn(-c3ccccc3)c3ncnc(N4CCN(c5ccccc5)CC4)c23)cc1,i,12%,·,i
O=C1Cc2ccccc2C(=O)N1,i,22µM*,-8%,i
Cc1ccccc1NC(=O)c1nc(S(=O)(=O)Cc2ccccc2F)ncc1Cl,·,·,-24%,·
Cc1ccc(S(=O)(=O)N2CCN(C(=O)CCOc3cc(C)ccc3C)CC2)cc1,i,35µM*,10%,i
COc1cccc(NC(=O)CSc2nccn2Cc2ccc3c(c2)OCO3)c1,i,?,·,i
COc1ccc(NC(=O)CCc2c(C)nc3c(-c4ccc(F)cc4)c(C)nn3c2C)c(OC)c1,i,10%,·,i
CC(=C/c1ccccc1)/C=N/n1c(-c2ccco2)n[nH]c1=S,i,11µM*,·,i
COc1cccc(/C=C/c2ccc3cccc(O)c3n2)c1,?,?,18µM*,i
O=C(NC(=S)N1CCN(c2c(Cl)cccc2[N+](=O)[O-])CC1)c1cccs1,i,?,20%,·
COc1ccc(S(=O)(=O)Nc2cccc3ccccc23)cc1,·,·,19%,·
CS(=O)(=O)c1nc(-c2ccc(F)cc2)cc(C(F)(F)F)n1,i,-3%[0.397 µM],8%,i
N/C(Cc1cccc2ccccc12)=N\OC(=O)c1ccccc1F,i,22µM*,-26%,·
Fc1cc(F)cc(-c2c(-c3ccccc3)ncc3ccc(F)cc23)c1,i,35µM*,-16%,i
c1ccc2sc(-c3ccncc3)nc2c1,i,2%,?,i
Nc1ccc(/C=C/c2ccnc3ccccc23)cc1,·,·,-1%,·
COc1cc(/C=C/[N+](=O)[O-])ccc1OC(=O)/C=C/c1ccc(F)cc1,i,0.71µM*,-18%,i
Cc1cccc2c(/C=C/c3ccc(N(C)C)cc3)ccnc12,·,·,-3%,·
CCOC(=O)c1cccc(N/C=C/C(=O)c2ccc(OC)c(OC)c2)c1,i,?,14µM*,i
CCOC(=O)c1ccc(NC(=O)c2ccc3c(c2)CCN3S(=O)(=O)c2ccc(Cl)cc2)cc1,i,2%,·,i
Cc1ccc(-c2csc(C(O)(c3ccccc3)C(F)(F)F)n2)cc1C (stereo not given),i,-92%,-61%,i
COc1ccc(-n2ncc(C(=O)N3CCN(C4CCCCC4)CC3)c2C2CCN(C(=O)OC(C)(C)C)CC2)cc1,i,-1%,·,i
Cc1ccc(CSCCNC(=O)CCSc2ccccc2)cc1,i,7%,-2%,i
SMILES,Abeta yeast res,TDP43 rescue,aSyn rescue,FUS yeast rescue
N/C(=N\OC(=O)Cc1cccs1)c1cccc([N+](=O)[O-])c1,i,11µM*,28%,i
CCCCC(=O)N(C)c1c(CC)nc2c(OCC(=O)c3ccc(Cl)cc3Cl)cccn12,i,6%,-11%,32µM*
COc1cc2c(NC3CCN(C(C)C)CC3)nc(N3CCCN(C)CC3)nc2cc1OCCOCCN1CCCC1,·,·,10%,·
Cc1c[nH]c2cccc(-c3ccccc3)c12,·,·,·,i
COc1ccc(C(=O)N2CC3(CC(c4cccc(NC(=O)COc5ccc(Cl)cc5)c4)=NO3)C[C@@H]2C(N)=O)cc1 (stereo not given in full),i,4%,2%,35µM*
COc1cc(NC(=S)NCCCN2CCOCC2)cc(OC)c1OC,i,-6%,0%,i
